The source of these data is PubChem BioAssay (NCATS).

Results filed as inconclusive are left out. Calls of active or inactive are those of the source. The call rests on the fitted dose curve; in most records, active means well fitted inhibition curve with a large enough effect; inconclusive means small, poorly fitted or top-dose-only effect; inactive means flat fitted curve, though single readings scatter.

The target in the assay is Aldehyde dehydrogenase, mitochondrial (Homo sapiens) (UniProt P05091). The assay is described as follows: qHTS for Inhibitors of the Aldehyde Dehydrogenase Family (ALDH2) Primary screen (AID 2061308).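 Further: plate controls were vehicle for no effect and reference inhibitor for full effect; nearly all actives have a fitted effect of over 55% in size.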 The conditions noted are these: ALDH2 enzyme inhibition qHTS, 1536-well; series mostly up to 56 µM; activity change, negative = inhibition: at the top concentration.
With `C[C@@H]1CC[C@]2(C(=O)O[C@@H]3O[C@H](CO[C@@H]4O[C@H](CO)[C@@H](O)[C@H](O)[C@H]4O)[C@@H](O)[C@H](O)[C@H]3O)CC[C@]3(C)C(=CCC4[C@@]5(C)CC[C@H](O)[C@](C)(C(=O)O)C5CC[C@]43C)[C@@H]2[C@]1(C)O` (stereo partly drawn), the “activity change, negative = inhibition” value is -4.89% [at 16.9 µM] (inactive).
Turning to `Cc1ccc(-c2ncc[nH]2)cc1NC(=O)c1ccc(OCc2ccccn2)cc1`, the “activity change, negative = inhibition” value was -14% (inactive).
In the case of `C[C@@H]1O[C@@H](O[C@H]2[C@H](O)[C@@H](O)[C@H](OC3CCC4(C)C5CCC(C)(C(CO)OC6OC(CO)C(O)C(O)C6O)CC5=CCC4C3(C)C)O[C@@H]2CO)[C@H](O)[C@H](O)[C@H]1O` (stereo partly drawn), the “activity change, negative = inhibition” value is -5.67% [at 16.9 µM] (inactive).
Next, `CN1CCN(c2ccc(Nc3cc(-c4cccc(-n5ccc6cc(C7CC7)cc(F)c6c5=O)c4CO)cn(C)c3=O)nc2)CC1`: 1.58% (inactive); `C=C(C)[C@@H]1CC[C@](C)(O)[C@@H](OC(=O)c2ccccc2)C1`: 1.92% (inactive).
`COC(=O)C[C@H]1C(C)(C)[C@H](OC(=O)c2ccccc2)C2CC3=C4CC(=O)O[C@@H](c5ccoc5)[C@]4(C)CCC3[C@@]1(C)C2=O` (stereo partly drawn): the “activity change, negative = inhibition” value is 3.45% [at 28 µM] (inactive).
As for `CC(=O)OC1C(C)C2C(OC3OC(CO)C(O)C(O)C3O)OC=C(C(=O)O)C2C1OC(=O)c1ccccc1` (stereo not drawn), the “activity change, negative = inhibition” value is 28.6% [at 28 µM] (inactive).
On to `CC(C)c1cc(C(=O)N2CC[C@@H](NC(=O)C3CC3)C2)n[nH]1`, for which the “activity change, negative = inhibition” value was 3.61% (inactive).
With `COC1C(OC(=O)/C=C/C=C/C=C/C=C/C(=O)O)CCC2(CO2)C1C1(C)OC1CC=C(C)C` (stereo not drawn), the “activity change, negative = inhibition” value was -2.63% [at 28 µM] (inactive).
Consider `COc1cc(/C=C/C(=O)O[C@@H]2C[C@@](O)(C(=O)O)C[C@@H](O)[C@@H]2O)ccc1O`, for which the “activity change, negative = inhibition” value was -1.99% (inactive).
Take `CC(=O)OC/C(=C/C(=O)O)CC[C@@H]1C(C=O)=CC[C@@H]2C(C)(C)CCC[C@@]12C`: the “activity change, negative = inhibition” value is -3.24% (inactive).
Regarding `C=CCc1ccc(OC(C)Cc2ccc(OC)c(OC)c2)c(OC)c1` (stereo not drawn), the “activity change, negative = inhibition” value is -1.38% (inactive).
The value for `CC(C)C1NC(=O)C(CC2(O)c3ccccc3N3C(=O)C(Cc4ccccc4)NC32)NC1=O` (stereo not drawn) was -11.9% [at 28 µM] (inactive); that for `CC(C#N)C(C)O[C@@H]1O[C@H](CO)[C@@H](O)[C@H](O)[C@H]1O` (stereo partly drawn) was -0.362% (inactive).
`C=CC1(C)C=C2C(=O)CC3C(C)(C)CCCC3(C(=O)O)C2(O)CC1` (stereo not drawn): the “activity change, negative = inhibition” value was -5.07% (inactive).
For the compound `CC(=O)NC1C(OC2CCC3(C)C(CCC4(C)C3CC=C3C5CC(C)(C)CCC5(C(=O)O)C(O)CC34C)C2(C)C)OC(CO)C(O)C1O` (stereo not drawn), the “activity change, negative = inhibition” value is -5.46% [at 16.9 µM] (inactive).
As for `COC(=O)c1cc(OC)cc(OC)c1C(=O)c1c(OC)cc2c(c1O)C1CCC(O)C(C)(O2)O1` (stereo not drawn), the “activity change, negative = inhibition” value was 3.8% [at 28 µM] (inactive).
Consider `CC(C)=CCc1ccc(Oc2c(O)cc(C)cc2CO)c(C(=O)O)c1O`, for which the “activity change, negative = inhibition” value was -6.92% (inactive).
